The supplement of paper PMC5407854, “Inhibitor of ppGalNAc-T3-mediated O-glycosylation blocks cancer cell invasiveness and lowers FGF23 levels” (eLife, 2017)
In all, about 1,700 compounds were measured (“T2 sensor activation Q score (MG/GFP ratio z-score vs DMSO controls)”: median about 0.3, highest 2% from about 1.9 on). Shown is part of a subset that was picked to be rich in the highest values.

system: ppGalNAc-T2 sensor; test: T2 sensor activation Q score (MG/GFP ratio z-score vs DMSO controls) (SD units); higher = more sensor activation (inhibition of ppGalNAc-T2 glycosylation); conditions: HEK293 sensor cells; 10 µM; 6 h
Protocol: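 Cells were treated with compound at 10 uM for 6 h, then MG/GFP ratio was read by flow cytometry (10,000 cells per well, duplicate wells). Q = (R - R_neg)/SD_neg relative to DMSO vehicle controls; the signal rises when the glycosyltransferase is inhibited.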

**Q.** For `CCCCSc1cc(=O)[nH]c(N)n1`, which “T2 sensor activation Q score” value is on record?
**A.** 1.85

**Q.** Which “T2 sensor activation Q score” value does the source give for `c1ccc(-c2nnc3oc(-c4cccs4)nn23)cc1` here?
**A.** -1.05

**Q.** For `COC(=O)c1cc(C)[nH]c2c(C)cc3nc4ccccc4c3c12`, which “T2 sensor activation Q score” value is on record?
**A.** 0.65

**Q.** Which “T2 sensor activation Q score” value does the source give for `C(=C\c1ccccn1)/c1ccccn1` here?
**A.** 2.1

**Q.** `CC(=O)Nc1ccc(S(=O)(=O)N/N=c2/sc3ccccc3n2C)cc1N` was tested. Which “T2 sensor activation Q score” value did it give?
**A.** -0.6

**Q.** With `O=C(c1ccccc1)C1N=NCC1c1ccc(Cl)cc1` (stereo not drawn) as the compound, how does the “T2 sensor activation Q score” value read?
**A.** 0.05

**Q.** With `COc1ccc2nc3cc(Cl)ccc3c(Nc3cc(C(C)C)c(O)cc3C)c2c1` as the compound, how does the “T2 sensor activation Q score” value read?
**A.** 0.55

**Q.** `CCOC(=O)Nc1ccc2nc(Sc3ccc(Cl)cc3)sc2c1` was tested. Which “T2 sensor activation Q score” value did it give?
**A.** 0.35

**Q.** `c1ccc2c(c1)nnn2-c1ccncc1` was tested. Which “T2 sensor activation Q score” value did it give?
**A.** -0.1

**Q.** For `Cc1cnc2c(N)cc(C)c(C)c2c1`, which “T2 sensor activation Q score” value is on record?
**A.** 1.15

**Q.** How did the “T2 sensor activation Q score” value turn out when `O=C(/C=C/c1cccnc1)/C=C/c1cccnc1` was run?
**A.** 1.6

**Q.** How did the “T2 sensor activation Q score” value turn out when `Oc1c(N=Nc2nn[nH]n2)ccc2ccccc12` was run?
**A.** 3.6

**Q.** With `Clc1ccc(Nc2nnc(-c3ccc4c(c3)OCO4)o2)cc1` as the compound, how does the “T2 sensor activation Q score” value read?
**A.** -0.7

**Q.** For `CC1CC(C)(C)C2=NCCN21` (stereo not drawn), which “T2 sensor activation Q score” value is on record?
**A.** 1.3

**Q.** How did the “T2 sensor activation Q score” value turn out when `CCOP(=O)(OCC)/C(C#N)=C/c1c[nH]c2ccccc12` was run?
**A.** -0.2

**Q.** How did the “T2 sensor activation Q score” value turn out when `COc1cnc(SC)nc1Nc1ccc(C#N)cc1` was run?
**A.** 1.65

**Q.** For `Cn1ncc2c(Sc3ccc(Cl)cc3)ncnc21`, which “T2 sensor activation Q score” value is on record?
**A.** 1.3

**Q.** `Nc1n[nH]c(CO)n1` was tested. Which “T2 sensor activation Q score” value did it give?
**A.** 1.95

**Q.** How did the “T2 sensor activation Q score” value turn out when `CC(C)(C)c1ccc(OC(=O)c2ccccc2)cc1` was run?
**A.** 0.95

**Q.** For `COc1c(O)ccc2c1CN1CCc3cc4c(cc3C1C2)OCO4` (stereo not drawn), which “T2 sensor activation Q score” value is on record?
**A.** -1.3

**Q.** For `O=C(c1ccccc1)c1ccccc1C(=O)c1ccccc1`, which “T2 sensor activation Q score” value is on record?
**A.** 0.65

**Q.** With `COc1cc(-c2ccc(Nc3ccccc3C(=O)O)c(OC)c2)ccc1Nc1ccccc1C(=O)O` as the compound, how does the “T2 sensor activation Q score” value read?
**A.** -0.5

**Q.** How did the “T2 sensor activation Q score” value turn out when `COc1ccc(Cc2nnc(SC)n2-c2ccc(F)cc2)cc1OC` was run?
**A.** 0.45

**Q.** With `O=C(Nc1cccc(-c2nc3ccccc3[nH]2)c1)c1ccc(C(=O)Nc2cccc(-c3nc4ccccc4[nH]3)c2)cc1` as the compound, how does the “T2 sensor activation Q score” value read?
**A.** 3

**Q.** Which “T2 sensor activation Q score” value does the source give for `CCOP(=O)(OCC)/C(C#N)=C/c1ccc(-c2ccc(F)cc2F)o1` here?
**A.** -0.9

**Q.** How did the “T2 sensor activation Q score” value turn out when `NC(=O)c1nc2c([nH]c1=O)CCCC2` was run?
**A.** -0.85

**Q.** For `CCSc1nc(=S)cc(C)[nH]1`, which “T2 sensor activation Q score” value is on record?
**A.** -0.1

**Q.** With `Nc1ccn(C2OC(CCl)C(O)C2O)c(=O)n1` (stereo not drawn) as the compound, how does the “T2 sensor activation Q score” value read?
**A.** -0.65

**Q.** `O=C(Nc1ccc(Br)cc1)Nc1ccccc1Cl` was tested. Which “T2 sensor activation Q score” value did it give?
**A.** -0.9

**Q.** Which “T2 sensor activation Q score” value does the source give for `C[C@]12CC[C@H](O)CC1=CC[C@@H]1[C@@H]2CC[C@]2(C)c3[nH]ncc3C[C@@H]12` here?
**A.** 0.2

**Q.** `O=C(Nc1nc2ccccc2s1)Nc1ccc([N+](=O)[O-])cc1Cl` was tested. Which “T2 sensor activation Q score” value did it give?
**A.** 0.35

**Q.** `COc1ccc2c(c1)CCN1C2CCN2C(=O)CCC21` (stereo not drawn) was tested. Which “T2 sensor activation Q score” value did it give?
**A.** 0.9

**Q.** Which “T2 sensor activation Q score” value does the source give for `CC(C)(C)CC(C)(C)N1CNC(=S)NC1` here?
**A.** 0.45

**Q.** Which “T2 sensor activation Q score” value does the source give for `C1C2CC3C1C3/C2=N\N=C1/C2CC3C(C2)C13` here?
**A.** 0.3

**Q.** With `Nc1cc(N)nc(CS)n1` as the compound, how does the “T2 sensor activation Q score” value read?
**A.** 1.45

**Q.** `Cc1cc(N2CCOCC2)nc(N2CCOCC2)n1` was tested. Which “T2 sensor activation Q score” value did it give?
**A.** 0.15

**Q.** `O=C1Cc2cccc(=O)c(O)c2C(=O)O1` was tested. Which “T2 sensor activation Q score” value did it give?
**A.** 0.1

**Q.** With `NC(=O)NC(=O)c1nccnc1C(=O)O` as the compound, how does the “T2 sensor activation Q score” value read?
**A.** -0.2

**Q.** How did the “T2 sensor activation Q score” value turn out when `CC(=O)C1C=CC(C)(C(=O)O)C2C=C(C)C(=O)C(C)(O)C12` (stereo not drawn) was run?
**A.** 0.2

**Q.** For `c1coc(CNc2ncnc3[nH]ncc23)c1`, which “T2 sensor activation Q score” value is on record?
**A.** 0.7

**Q.** With `C1COCCN1.O=C(O)C(C=C(Cl)Cl)N1CCOCC1` (stereo not drawn) as the compound, how does the “T2 sensor activation Q score” value read?
**A.** 2.65

**Q.** `O=C(Nc1ccsn1)c1ccc(Cl)cc1Cl` was tested. Which “T2 sensor activation Q score” value did it give?
**A.** 1.25

**Q.** With `NC(=O)C1=C(N)c2ccccc2C1c1ccccc1` (stereo not drawn) as the compound, how does the “T2 sensor activation Q score” value read?
**A.** 1.4

**Q.** `Nc1cc(Nc2ccc(Br)cc2)nc(N)n1` was tested. Which “T2 sensor activation Q score” value did it give?
**A.** 0.6

**Q.** `Clc1nnc(NC2CCCCC2)c(Cl)c1Cl` was tested. Which “T2 sensor activation Q score” value did it give?
**A.** 0.15

**Q.** With `Cc1cccc(C(O)C(O)c2cccc(C)n2)n1` (stereo not drawn) as the compound, how does the “T2 sensor activation Q score” value read?
**A.** 0.55

**Q.** Which “T2 sensor activation Q score” value does the source give for `CCc1nc(N)nc(N)c1-c1ccc(N(C)Cc2ccccc2)c([N+](=O)[O-])c1` here?
**A.** -1.25

**Q.** For `NNC(=O)Cc1cc(=O)[nH][nH]1`, which “T2 sensor activation Q score” value is on record?
**A.** -0.7

**Q.** How did the “T2 sensor activation Q score” value turn out when `NC(=O)c1ccccc1NC(=O)COc1ccc(Cl)cc1` was run?
**A.** -0.45

**Q.** How did the “T2 sensor activation Q score” value turn out when `O=S1(=O)CCN(Cc2ccccn2)CC1` was run?
**A.** 0.85

**Q.** `CCC(=Cc1ccc(CC)cn1)CC` was tested. Which “T2 sensor activation Q score” value did it give?
**A.** 1.85

**Q.** `CC(=O)OCC1OC(COC(C)=O)(c2ccc(C)cc2)C(OC(C)=O)C1OC(C)=O` (stereo not drawn) was tested. Which “T2 sensor activation Q score” value did it give?
**A.** 0.15

**Q.** With `Clc1ccc(Oc2nc3c(Cl)cccc3s2)cc1Cl` as the compound, how does the “T2 sensor activation Q score” value read?
**A.** 0.85

**Q.** `COCC(=O)Oc1cc(-c2ccc(C)cc2C)c(OC(=O)COC)c(-c2ccc(C)cc2C)c1` was tested. Which “T2 sensor activation Q score” value did it give?
**A.** 0.9

**Q.** Which “T2 sensor activation Q score” value does the source give for `COC(=O)C[C@](O)(CCCC(C)(C)O)C(=O)O[C@@H]1C(OC)=C[C@]23CCCN2CCc2cc4c(cc2[C@H]13)OCO4` here?
**A.** 4.5

**Q.** For `OCc1nnn(-c2ccccc2)c1CO`, which “T2 sensor activation Q score” value is on record?
**A.** 0.8

**Q.** `CN1CCC=C(C(=O)N2c3ccccc3Sc3ccc(Cl)cc32)C1` was tested. Which “T2 sensor activation Q score” value did it give?
**A.** 0.25

**Q.** How did the “T2 sensor activation Q score” value turn out when `Cc1nc(N)nc(Nc2ccc(C#N)cc2)c1Br` was run?
**A.** 2.35

**Q.** With `CN(C)c1ccc(/C=C(\C#N)C(=O)c2ccccc2)cc1` as the compound, how does the “T2 sensor activation Q score” value read?
**A.** -0.3

**Q.** Which “T2 sensor activation Q score” value does the source give for `CCOC(=O)c1csc(-c2ccc(COC(=O)c3ccccc3)o2)n1` here?
**A.** -1

**Q.** For `Cc1ccc(S(=O)(=O)CCOC(=O)CNC(=O)OCc2ccccc2)cc1`, which “T2 sensor activation Q score” value is on record?
**A.** -0.1

**Q.** For `Cc1ccc(Nc2n[nH]c(=S)s2)cc1F`, which “T2 sensor activation Q score” value is on record?
**A.** -0.95

**Q.** Which “T2 sensor activation Q score” value does the source give for `CC(=O)Nc1ccc(OC(=O)Oc2ccc(NC(C)=O)cc2)cc1` here?
**A.** 1.2
